From the antibiotic and cytotoxicity screens of Wong et al. (2023)
The campaign covered roughly 39,000 compounds. About 1,500 (3.8%) were called active. What follows is part of a selection rich in actives, with near analogues and random picks from the rest.

test system: HSkMC (human skeletal muscle cells); experiment: cytotoxicity call (relative viability < 0.9); settings: 10 µM

| SMILES | cytotoxicity call |
| --- | --- |
| C[C@H](CO)N1C[C@H](C)[C@@H](CN(C)S(C)(=O)=O)Oc2ccc(NS(=O)(=O)c3cccs3)cc2CC1=O | inactive |
| CO[C@@H]1[C@@H](O[C@@H]2O[C@H](C)[C@@H](O[C@H]3C[C@@](C)(O)[C@@H](OC(=O)CC(C)C)[C@H](C)O3)[C@H](N(C)C)[C@H]2O)[C@@H](CC=O)C[C@@H](C)[C@@H](O)/C=C/C=C/CC(C)OC(=O)C[C@H]1OC(C)=O (some centres not stated) | active |
| Cc1noc(C)c1NC(=O)Nc1ccc2c(c1)C(=O)N([C@H](C)CO)C[C@H](C)[C@@H](CN(C)C(=O)Nc1cccc3ccccc13)OCCCC[C@H](C)O2 | inactive |
| C[C@@H]1CN([C@H](C)CO)C(=O)c2cc(NC(=O)Cn3cnnn3)ccc2O[C@@H]1CN(C)Cc1ccc(Oc2ccccc2)cc1 | inactive |
| Cc1ccc(S(=O)(=O)N(C)C[C@@H]2OCCCC[C@@H](C)Oc3ccc(NC(=O)Nc4cccc5ccccc45)cc3C(=O)N([C@H](C)CO)C[C@@H]2C)cc1 | inactive |
| C[C@H](CO)N1C[C@H](C)[C@H](CN(C)Cc2ccc(C(F)(F)F)cc2)Oc2ccc(NS(=O)(=O)c3ccc(Cl)cc3)cc2CC1=O | active |
| C[C@H](CO)N1C[C@H](C)[C@@H](CN(C)Cc2ccc(C(F)(F)F)cc2)OCCCC[C@H](C)Oc2ccc(NC(=O)Nc3ccc4c(c3)OCO4)cc2C1=O | inactive |
| C[C@@H]1CCCCO[C@@H](CN(C)C(=O)Cc2ccccc2)[C@@H](C)CN([C@H](C)CO)C(=O)c2cc(NC(=O)Cc3ccccc3)ccc2O1 | inactive |
| C[C@@H]1CN([C@@H](C)CO)C(=O)c2cccc(NC(=O)Nc3ccccc3)c2O[C@H]1CN(C)Cc1ccc(C(F)(F)F)cc1 | inactive |
| CO[C@@H]1CN(C)C(=O)c2ccc(NS(C)(=O)=O)cc2OC[C@@H](C)N(S(=O)(=O)CC(F)(F)F)C[C@H]1C | inactive |
| C[C@@H]1CN([C@H](C)CO)C(=O)c2cc(NC(=O)Cc3cn(C)c4ccccc34)ccc2O[C@@H]1CN(C)C(=O)Nc1cccc2ccccc12 | active |
| O=C(C[C@@H]1C=C[C@@H](NC(=O)c2ccc(F)cc2)[C@H](CO)O1)NCc1ccncn1 | inactive |
| O=C(C[C@H]1CC[C@H]2[C@@H](COC[C@H](O)CN2C(=O)c2cccnc2)O1)NCc1ccc(-c2ccccc2)cc1 | inactive |
| COc1ccc(S(=O)(=O)N(C)C[C@H]2Oc3ccc(NC(=O)C4CC4)cc3CC(=O)N([C@H](C)CO)C[C@H]2C)cc1 | inactive |
| Cc1ccc(S(=O)(=O)Nc2ccc3c(c2)CC(=O)N([C@H](C)CO)C[C@@H](C)[C@@H](CN(C)Cc2ccc(C(F)(F)F)cc2)O3)cc1 | active |
| C[C@H](CO)N1C[C@H](C)[C@@H](CN(C)S(=O)(=O)c2ccc(Cl)cc2)Oc2c(NS(C)(=O)=O)cccc2C1=O | inactive |
| COC(=O)[C@@H](Cc1ccccc1)N[C@H](/C=C/C1CC1)[C@@H](O)CCn1cc(-c2ccc(C(=O)NO)cc2)nn1 | inactive |
| C[C@H]1CN([C@@H](C)CO)C(=O)c2cccc(NC(=O)Nc3cccc4ccccc34)c2O[C@@H]1CN(C)C(=O)NC1CCCCC1 | inactive |
| CO[C@@H]1[C@@H](OC(=O)c2ccc(C)[nH]2)[C@@H](O)[C@@H](Oc2ccc3c(c2C)OC(=O)[C@H](NC(=O)c2[nH]cc(CC(=O)Nc4cc5ccc(O[C@@H]6OC(C)(C)[C@H](OC)[C@@H](OC(=O)c7ccc(C)[nH]7)[C@H]6O)c(C)c5oc4=O)c2C)C3)CC1(C)C | active |
| Cc1ccc(S(=O)(=O)Nc2ccc3c(c2)CC(=O)N([C@H](C)CO)C[C@@H](C)[C@H](CN(C)Cc2ccc(Cl)c(Cl)c2)O3)cc1 | inactive |
| COc1ccc2[nH]c3c(-c4cccc5ccccc45)nccc3c2c1 | active |
| CO[C@H]1CN(C)C(=O)c2cc(NS(=O)(=O)CC(F)(F)F)ccc2OC[C@@H](C)N(C(=O)NC(C)C)C[C@@H]1C | inactive |
| C[C@H]1CN([C@@H](C)CO)C(=O)Cc2cc(NC(=O)Nc3ccc4c(c3)OCO4)ccc2O[C@@H]1CN(C)Cc1ccc(-c2ccccc2)cc1 | inactive |

| SMILES | cytotoxicity call |
| --- | --- |
| C[C@@H]1CN([C@@H](C)CO)C(=O)Cc2cc(NS(=O)(=O)c3ccc(Cl)cc3)ccc2O[C@@H]1CN(C)Cc1ccc(Cl)c(Cl)c1 | active |
| O=C(Nc1ccc(Cl)cc1)Nc1ccc(Cl)c(Cl)c1 | active |
| C[C@H](CO)N1C[C@H](C)[C@H](CN(C)C(=O)Nc2ccccc2)Oc2c(NC(=O)C3CCOCC3)cccc2C1=O | inactive |
| C[C@@H]1CN([C@@H](C)CO)C(=O)Cc2cc(NC(=O)Nc3ccc(F)cc3)ccc2O[C@@H]1CN(C)C(=O)Nc1ccc(C(F)(F)F)cc1 | inactive |
| CS(=O)(=O)Nc1ccc2c(c1)[C@@H]1C[C@H](CC(=O)NCc3ccc(-c4ccccc4)cc3)O[C@H](CO)[C@@H]1O2 | inactive |
| C[C@H](CO)N1C[C@H](C)[C@@H](CN(C)C(=O)Nc2ccc3c(c2)OCO3)Oc2ccc(NC(=O)c3ccncc3)cc2CC1=O | inactive |
| CN1CCN(c2nc3c(c(=O)[nH]c(=O)n3C)n2CC(=O)c2ccc(Cl)cc2)CC1 | inactive |
| C[C@@H]1CN([C@H](C)CO)C(=O)c2cc(NC(=O)Nc3ccc(C(F)(F)F)cc3)ccc2O[C@@H](C)CCCCO[C@H]1CN(C)Cc1ccc(Cl)c(Cl)c1 | inactive |
| C[C@H](CO)N1C[C@H](C)[C@H](CN(C)Cc2ccc(Cl)c(Cl)c2)Oc2ccc(NC(=O)Cc3cn(C)c4ccccc34)cc2CC1=O | inactive |
| Cc1ccc(S(=O)(=O)Nc2ccc3c(c2)C(=O)N([C@@H](C)CO)C[C@@H](C)[C@H](CN(C)Cc2ccc(Cl)c(Cl)c2)O3)cc1 | inactive |
| CC(=O)OC1CCC2(C)C(CCC3C2CC(=O)C2(C)C3CC3OC4(CCC(C)CO4)C(C)C32)C1 (configuration not stated) | inactive |
| CC(C)NC(=O)N(C)C[C@H]1Oc2ccc(NC(=O)C3CCCCC3)cc2C(=O)N([C@H](C)CO)C[C@H]1C | inactive |
| CNCC(=O)O | inactive |
| C[C@@H]1CN([C@@H](C)CO)S(=O)(=O)c2ccc(-c3cncnc3)cc2O[C@@H]1CN(C)C(=O)Cc1cccnc1 | inactive |
| C[C@@H]1CN([C@H](C)CO)C(=O)c2cccc(NC(=O)c3nc4ccccc4s3)c2O[C@@H]1CN(C)Cc1ccc(C(F)(F)F)cc1 | inactive |
| O=C(C[C@@H]1C[C@@H]2c3cc(NC(=O)c4ccc5c(c4)OCO5)ccc3O[C@@H]2[C@H](CO)O1)NCc1ccc(Oc2ccccc2)cc1 | active |
| C[C@@H]1CN([C@H](C)CO)C(=O)c2cc(NC(=O)c3ccncc3)ccc2O[C@@H](C)CCCCO[C@@H]1CN(C)C(=O)Nc1cccc2ccccc12 | inactive |
| C[C@H]1CN([C@@H](C)CO)C(=O)c2cc(NS(=O)(=O)c3ccc(F)cc3)ccc2O[C@@H]1CN(C)Cc1ccc(Oc2ccccc2)cc1 | inactive |
| CCCC(=O)N1CC[C@]2(CC1)CN([C@H](CO)c1c2c2ccc(cc2n1C)OC)C(=O)CN1CCOCC1 | inactive |
| C[C@H]1CN([C@@H](C)CO)C(=O)c2c(c3ccccc3n2C)-c2ccccc2CO[C@@H]1CN(C)Cc1ccc(-c2ccccc2)cc1 | inactive |
| C[C@@H]1CN([C@H](C)CO)C(=O)c2cc(NS(=O)(=O)c3ccccc3)ccc2O[C@@H](C)CCCCO[C@@H]1CN(C)Cc1ccc2c(c1)OCO2 | inactive |
| CC(C)NC(=O)N(C)C[C@H]1Oc2c(NC(=O)C3CCOCC3)cccc2C(=O)N([C@@H](C)CO)C[C@H]1C | inactive |
| COc1cnc(SC)n(C)c1=O | inactive |

| SMILES | cytotoxicity call |
| --- | --- |
| Cc1ccc(-c2ccc3c(c2)O[C@H](CN(C)C(=O)Nc2ccc(C(F)(F)F)cc2)[C@@H](C)CN([C@H](C)CO)S3(=O)=O)cc1 | inactive |
| Cc1noc(C)c1S(=O)(=O)Nc1ccc2c(c1)C(=O)N([C@@H](C)CO)C[C@H](C)[C@H](CN(C)S(=O)(=O)c1cn(C)cn1)O2 | inactive |
| NCC[C@H]1CC[C@@H](NC(=O)C2CC2)[C@@H](CO)O1 | inactive |
| CC(C)CCCC(C)C1CCC2C3CCC4CC(O)CCC4(C)C3CCC12C (stereo not drawn) [5alpha-CHOLESTANOL ] | inactive |
| CO[C@H]1CN(C)C(=O)c2cc(NC(=O)NC3CCCCC3)ccc2OC[C@@H](C)N(CCc2ccccc2)C[C@@H]1C | active |
| C[C@H](CO)N1C[C@H](C)[C@@H](CN(C)Cc2ccc(C(=O)Nc3ccccc3N)cc2)Oc2ccc(NC(=O)CCN3CCOCC3)cc2CC1=O | inactive |
| C[C@H]1CN([C@@H](C)CO)C(=O)c2cc(NC(=O)Nc3ccc(C(F)(F)F)cc3)ccc2O[C@@H]1CN(C)Cc1ccncc1 | inactive |
| C[C@@H]1CN([C@@H](C)CO)C(=O)c2cccc(NC(=O)C3CC3)c2O[C@@H]1CN(C)S(=O)(=O)c1ccc(F)cc1 | inactive |
| CCn1c(N)c(C(N)=O)sc1=S | inactive |
| Cc1noc(C)c1S(=O)(=O)Nc1ccc2c(c1)CC(=O)N([C@@H](C)CO)C[C@@H](C)[C@@H](CN(C)S(=O)(=O)c1cccs1)O2 | inactive |
| CN(C)Cc1cn(CC[C@@H]2CC[C@H](NC(=O)Cc3cccnc3)[C@H](CO)O2)nn1 | inactive |
| C[C@H](CO)N1C[C@H](C)[C@H](CN(C)S(C)(=O)=O)Oc2ccc(NC(=O)CCN3CCOCC3)cc2C1=O | inactive |
| O=C(C[C@@H]1CC[C@@H]2NC[C@H](O)COC[C@H]2O1)NCCN1CCCCC1 | inactive |
| c1cc(CCN2CCNCC2)ccn1 | inactive |
| COC(=O)c1c2oc(c1C(=O)OC)C(=O)N[C@@H](Cc1ccccc1)Cn1cc(nn1)[C@@H](Cc1ccccc1)NC(=O)N[C@H](CO)CC2 | inactive |
| C[C@@H]1CN([C@H](C)CO)C(=O)Cc2cc(NC(=O)Nc3ccc(C(F)(F)F)cc3)ccc2O[C@H]1CN(C)Cc1ccc(Cl)c(Cl)c1 | active |
| C[C@H](CO)N1C[C@H](C)[C@H](CN(C)Cc2ccc(-c3ccccc3)cc2)Oc2ccc(NC(=O)Cc3cn(C)c4ccccc34)cc2C1=O | active |
| CNC[C@H]1Oc2c(NS(=O)(=O)c3cn(C)cn3)cccc2C(=O)N([C@H](C)CO)C[C@@H]1C | inactive |
| COc1cccc(S(=O)(=O)Nc2ccc3c(c2)[C@H]2C[C@H](CC(=O)NCCc4ccccc4)O[C@H](CO)[C@H]2O3)c1 | inactive |
| C(=N\c1ccccc1)/c1ccc(Oc2ccccc2)cc1 | inactive |
| C[C@H](CO)N1C[C@H](C)[C@H](CN(C)Cc2ccncc2)Oc2ccc(NC(=O)Nc3ccc(C(F)(F)F)cc3)cc2CC1=O | inactive |
